Compound activity: PubChem, National Center for Advancing Translational Sciences (NCATS)
Shown are actives, neighbours in structure and some others; about 7.2% of the full set was active somewhere.
Sm TGR block – qHTS Assay for the Inhibitors of Schistosoma Mansoni Peroxiredoxins. Potency, µM (doses to about 114 µM), inactives show at the highest dose activity change, negative = inhibition, most hits filed as inhibitors. 360,000 tested, 3% active. Schistosoma mansoni thioredoxin glutathione reductase (TGR), Q962Y6. AID 485364, 2010. purified TGR, DTNB reduction, TNB absorbance 405 nm; note: nearly all actives have a fitted effect of over 60% in size
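Kinetic colorimetric format: TGR-catalysed, NADPH-driven DTNB reduction monitored via TNB absorbance. Enzyme dispensed at 20 nM; compound exposure 15 min at room temperature before reaction start.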
RE007 growth inh – qHTS Assay for Inhibitors of the HIV-1 protein Vpr; S. pombe RE007 Vpr strain, BacTiter-Glo ATP luminescence, 24 h; 360,000 tested, 0.21% active; Potency, µM (doses to about 92.2 µM), for the others: at the top dose activity change, negative = less growth, most hits filed as inhibitors; active = well fitted falling curve with a large enough effect; inconclusive = small, poorly fitted or top-dose-only effect; inactive = no such curve, though single readings can be large or run the other way; note: nearly all actives have a fitted effect of over 50% in size
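Fission yeast strain RE007, carrying one chromosomally integrated HIV-1 vpr copy, was seeded at OD 0.01 in PMG+AL medium with 23 nL pinned compound. After 24 h at 30 °C and 99% humidity, viability was read by BacTiter-Glo luminescence.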
HCV inh – qHTS Assay for Inhibitors of Hepatitis C Virus (HCV) | Huh7.5.1 HCVcc-Cre infection, luciferase reporter, 44 h | Potency, µM (highest dose often 41.8 µM), without a hit: at the highest dose activity change, negative = inhibition, hits mostly inhibitors | 340,000 tested, 3.4% active | AID 651820, 2012
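1,000 cells/well; 4 h culture; + compound; + HCVcc-Cre (~0.5 moi); 44 h; luciferase substrate, RT 15 min; read 15 sec.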
LASV entry inh – qHTS for Inhibitors of binding or entry into cells for Lassa Virus; Potency, µM (titrated, usually from 37.9 µM), inactives show at the top dose activity change, negative = inhibition, actives largely listed as inhibitors; Lassa virus pseudotype entry inhibition, cell reporter; 300,000 tested, 1.2% active; calls by dose curve; tested in HEK293 cells; note: nearly all actives have a fitted effect of over 50% in size
FMDV inh – High Throughput Screening for Foot and Mouth Disease Virus Antivirals. FMDV antiviral cell-based qHTS. Potency, µM (doses to about 57.9 µM), inactives show at the top dose activity change, negative = inhibition, usual class: inhibitors. 410,000 tested, 1.2% active. AID 1159524, 2015; calls by dose curve; tested in HEK293T cells; note: read-out not given here; nearly all actives have a fitted effect of over 45% in size
MARV entry inh – qHTS for inhibitors of binding or entry into cells for Marburg Virus. Marburg virus pseudotyped entry inhibition, cell reporter. Potency, µM (series often up to 37.8 µM), for inactives: top-dose activity change, negative = inhibition, hits mostly inhibitors. 300,000 tested, 1.8% active. AID 540276, 2011; calls by dose curve; tested in HEK293 cells
* = called active by the depositor; u = inconclusive; x = not tested or not shown; [ ] = dose if it differs, or a comment. Unless noted, calls come from the whole dose curve; as a rule, active = well fitted curve in the direction sought with a large enough effect; inconclusive = small, poorly fitted or top-dose-only effect, or another doubt; inactive = no such curve, though single readings can be large; an effect the other way counts as inactive or inconclusive. % is set by controls: 0 for no effect and ±100 for the full control effect; potency is the fitted concentration of half-maximal effect.

SMILES	Sm TGR block	RE007 growth inh	HCV inh	LASV entry inh	FMDV inh	MARV entry inh
CN(C)c1nc(OCCNC(=O)Nc2ccccc2)nc(N2CCCCC2)n1	12%	-17%	11µM*	-17%	-11%	-17%
CCOc1ccc(N2C(=O)/C(=C\c3cccs3)C(=O)NC2=S)cc1	8.9µM*	-6%	u	3%	-92%	-29%[46.1 µM]
CCCCc1cc(-c2n[nH]c(=S)o2)c2ccccc2n1	45µM*	-6%	-16%	4%	-29%	-16%
COc1cccc(N2CCN(C(=O)CCS(=O)(=O)c3ccc4c(c3)oc(=O)n4C)CC2)c1	25µM*	3%	0%	-6%[46.1 µM]	6%	0%[46.1 µM]
CCOC(=O)c1c(C)[nH]c(C)c1S(=O)(=O)N1CCCC(C(=O)N2CCN(c3cccc(C)c3C)CC2)C1 (configuration not stated)	3%	x	x	11µM*	1%	x
N#Cc1c(N)n(C2OC(CO)C(O)C2O)c2ncnc(N)c12 (configuration not stated)	x	2%	u	1.8µM*	-6%	0.5µM*
Cc1cc(C)c(S(=O)(=O)NCC(c2ccco2)S(=O)(=O)c2cccs2)c(C)c1 (configuration not stated)	0.28µM*	x	x	u	45%	x
COc1cc2cnc(-c3ccccc3)c(-c3cc(OC)c(OC)c(OC)c3)c2cc1OC	3.2µM*	-11%	13µM*	x	-20%	x
COc1ccc(/C=C/C(=O)NCC2Cc3cccc(-c4nc(C)cnc4C)c3O2)cc1OC (configuration not stated)	x	x	x	x	-14%	x
Cc1c(C(=O)NCC(C)C)sc2ncnc(NCC3CCCO3)c12 (configuration not stated)	x	x	x	x	0%	x
CCOC(=O)c1c(C)[nH]c(C)c1S(=O)(=O)N1CCCC(C(=O)N2CCN(c3cccc(Cl)c3)CC2)C1 (configuration not stated)	1%	x	x	u	-29%	x
Cc1cccn2c(=O)cc(COc3cccc(NC(=O)Nc4cccc(Cl)c4)c3)nc12	3%	x	x	0%[46.1 µM]	-1%	x
CCCCn1c(N2CCC(Cc3ccccc3)CC2)nc2c1c(=O)[nH]c(=O)n2C	4%	19%	35µM*	u	28µM*	u
O=C(O)c1ccc(NC2=C(n3nnc4ccccc43)C(=O)c3ccccc3C2=O)cc1	7.1µM*	7%	-1%	u	0%	u
COc1ccc(-n2c(CNC(=O)c3c(-c4ccccc4)noc3C)nnc2SC)cc1	x	x	x	x	-14%	x
CCOC(=O)Cc1nnc(NC(=O)CSc2ccc(C)cc2)s1	1%	7%	3%	u	0%	17%
C/C(=N\Nc1ccc(C)c(Cl)c1)c1cccnc1	14µM*	2%	-3%	x	64%	x
CCOC(=O)c1c(NC(=S)NC)sc2c1CC(C)(C)SC2	10µM*	0%	u	12%[46.1 µM]	-17%	1%[46.1 µM]
CC1CCCCN1CC(=O)c1ccc2cc[nH]c2c1 (configuration not stated)	8.9µM*	1%	19%	x	14%	x
CCOc1ccc(CNC(=O)CSc2nnc(C)c3c(C)n(-c4ccc(Cl)cc4)nc23)cc1	4%	x	x	6%[46.1 µM]	u	x
COc1ccc(OC)c2c(=O)cc(C(=O)O)[nH]c12	3%	1%	8%	7%	-23%	5%
O=C(O)c1cc(-c2ccc(/C=C3\NC(=O)N(c4ccccc4)C3=O)o2)ccc1Cl	50µM*	1%	-1%	x	6%	x
CC(=O)c1ccc(S(=O)(=O)Nc2cccc(-c3ccc(N4CCCC4)nn3)c2)cc1	1%	x	x	-23%[46.1 µM]	34%	x
CC[n+]1c(/C=C2\C=C(C)CC(C)C2)sc2ccccc21 (configuration not stated)	40µM*	-26%	-7%	u	u	u
CCc1ccc(-c2cc(C)no2)cc1S(=O)(=O)N1CCN(C(=O)c2ccco2)CC1	45µM*	7%	u	-15%[46.1 µM]	-14%	-20%[46.1 µM]
SMILES	Sm TGR block	RE007 growth inh	HCV inh	LASV entry inh	FMDV inh	MARV entry inh
O=C(C[C@H]1C/C=C\C[C@H](NC(=O)OCC2c3ccccc3-c3ccccc32)C(=O)OC[C@H](Cc2ccccc2)NC1=O)N[C@H](CO)Cc1ccccc1	x	-14%	u	x	-19%	x
CCOc1ccccc1OCCCOc1ccc([N+](=O)[O-])cc1Cl	4%	6%	13µM*	11%	-15%	-2%[46.1 µM]
O=C(O)c1ccccc1-c1ccc(C=C2C(=O)N(c3ccccc3)C(=S)N(c3ccccc3)C2=O)o1	8.9µM*	2%	-3%	x	16%	x
Cc1ccc(/C=C/c2onc(C)c2S(=O)(=O)N2CCC(C(=O)N3CCC(N(C)C(C)C)CC3)CC2)cc1	-5%	x	x	-29%[46.1 µM]	-7%	x
O=C(OC(C(=O)NCc1cccs1)c1ccc(F)cc1)c1ccco1 (configuration not stated)	3%	24%	5%	-1%	13%	21%
O=C(Nc1nnc(SCC(=O)N2CCCc3ccccc32)s1)c1cccc2ccccc12	6%	-2%	12%	-4%	-25%	3%
COc1ccc(O[C@H]2C=C[C@@H](c3ccccc3)O[C@H]2COC(=O)CCC(C)=NOC[C@@H](O)COCc2ccco2)cc1	x	x	x	0%[14.3 µM]	x	10%[14.2 µM]
CC(C)CC(=O)Nc1ccc(C(=O)CN2CCC(C)CC2)cc1	20µM*	-20%	0%	-19%	-3%	9%[46.1 µM]
CCN(CC)C(=O)c1cccc(-c2csc(C(C)(O)c3cccc(OC)c3)n2)c1 (configuration not stated)	x	4%	x	x	35µM*	x
COc1cc2c(cc1OC)-c1cc3ccc(OC)c(OC)c3c[n+]1CC2	-10%	-17%[18.4 µM]	u	x	-27%	x
CCOc1ccc(N2C(=O)/C(=C/c3ccco3)C(=O)NC2=S)cc1	22µM*	0%	15%	x	-17%	x
CCOc1ccc(-c2noc(CSc3nnc(-c4ccccc4)n3-c3ccccc3)n2)cc1	1%	x	x	-24%[46.1 µM]	u	2%[46.1 µM]
Cc1ccc(-c2cc(C(=O)Nc3ccccn3)c3ccccc3n2)o1	18µM*	8%	-24%	-7%	-19%	u
CC(=O)c1cccc(NC(=O)c2noc3c2CC(C)CC3)c1 (configuration not stated)	0%	x	x	21%[46.1 µM]	38%	x
CC1(C)CC(=O)C2=C(C1)NC1=C(C(=O)c3ccccc31)C2c1ccc(O)cc1 (configuration not stated)	-13%	1%	-20%	-23%	u	u
Cc1c(NN=C(C#N)C#N)c(=O)n(-c2ccccc2)n1C	22µM*	-1%	u	-15%	14µM*	28%[46.1 µM]
CC(=O)N(CCN(C(C)=O)c1ccccc1)c1ccccc1	1%	3%	7%	-5%	-3%	u
Cc1cc(C(=O)N/N=C/c2cc(Br)cc(Br)c2OC(=O)c2cccc(F)c2)n[nH]1	-11%	3%	u	12µM*	-23%	18µM*
COc1ccc(Cl)cc1NC(=O)CNC(c1ccccc1)c1ccccc1	15%	24%	u	2.5µM*	-21%	u
C[C@@H](CCc1ccc(O)cc1)NCCc1ccc(O)c(O)c1	x	x	x	x	-6%	u
